Assay outcomes deposited in PubChem BioAssay by National Center for Advancing Translational Sciences (NCATS).
GALK inh – qHTS Assay for Inhibitors of Human Galactokinase (GALK); Purified GALK, Kinase-Glo residual ATP luminescence; Potency, µM (highest dose often 57.5 µM), actives largely listed as inhibitors; 270,000 tested, 0.007% active
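The enzyme phosphorylates galactose (100 uM) using ATP (35 uM); inhibition is detected as higher residual ATP, quantified by bioluminescence after 1 h reaction at room temperature, pH 8.0.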
TrxR1 inh – qHTS Assay for Inhibitors of Mammalian Selenoprotein Thioredoxin Reductase 1 (TrxR1): qHTS. AID 588453, 2011. recombinant rTrxR1, NADPH fluorescence consumption, selenite substrate. 390,000 tested, 1% active. Potency, µM (doses to about 114 µM), actives largely listed as inhibitors. Thioredoxin reductase 1, cytoplasmic (Rattus norvegicus), O89049; note: nearly all actives have a fitted effect of over 65% in size
Target sequence (O89049 whole entry, looked up): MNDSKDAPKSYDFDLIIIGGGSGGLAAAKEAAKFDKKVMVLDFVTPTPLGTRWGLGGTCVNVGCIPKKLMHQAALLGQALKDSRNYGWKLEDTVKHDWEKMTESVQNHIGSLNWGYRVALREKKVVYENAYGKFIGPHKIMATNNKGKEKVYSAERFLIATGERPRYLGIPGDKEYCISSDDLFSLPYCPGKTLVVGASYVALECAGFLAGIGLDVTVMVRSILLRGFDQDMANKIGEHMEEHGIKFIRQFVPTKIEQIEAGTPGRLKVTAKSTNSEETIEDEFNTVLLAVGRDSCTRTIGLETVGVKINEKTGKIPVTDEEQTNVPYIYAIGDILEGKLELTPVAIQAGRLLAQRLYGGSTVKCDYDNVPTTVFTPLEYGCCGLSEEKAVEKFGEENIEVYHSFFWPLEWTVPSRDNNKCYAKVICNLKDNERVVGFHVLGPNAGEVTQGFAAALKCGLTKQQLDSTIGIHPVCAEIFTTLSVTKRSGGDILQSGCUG
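Rat TrxR1 (90 nM in the dispensed reagent) was pre-reduced with 400 uM NADPH for 5 min at room temperature, then incubated with compound for 15 min. After 400 uM selenite was added, NADPH fluorescence (Ex 340/Em 450 nm) was followed for 8 min.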
NPSR antag – qHTS Assay for Antagonists of the Neuropeptide S Receptor: cAMP Signal Transduction. Q6W5P4. CHO-NPSR cells, cAMP TR-FRET, antagonist mode. Potency, µM (doses to about 38.3 µM), actives largely listed as inhibitors. 220,000 tested, 1% active; note: nearly all actives have a fitted effect of over 50% in size
TrxR1 substrate – qHTS Assay for Substrates of Mammalian Selenoprotein Thioredoxin Reductase 1 (TrxR1): qHTS. purified TrxR1 substrate turnover, NADPH consumption readout. AID 588456, 2011. Thioredoxin reductase 1, cytoplasmic (Rattus norvegicus), O89049. 390,000 tested, 0.01% active. Potency, µM (doses to about 114 µM); note: nearly all actives have a fitted effect of over 50% in size
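Rat TrxR1, dispensed at 90 nM, was prereduced with 400 uM NADPH (final) for 5 min at ~22 deg C, then incubated with compound 15 min before 400 uM selenite. A first-read NADPH fluorescence drop versus no-compound background flagged substrates.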
Of the large screens only hits and unclear results are named; the others gave an inactive call. Rows were chosen to be rich in hits. Some 1.2% of all compounds tested hit in one or more screens of this group. Calls come from the whole dose curve; as a rule, active = well fitted curve in the direction sought with a large enough effect; inconclusive = small, poorly fitted or top-dose-only effect, or another doubt; inactive = no such curve, though single readings can be large; an effect the other way counts as inactive or inconclusive.

O=C(NC1CCCCC1)C(c1cccnc1)N(C(=O)CCl)c1cccc(Cl)c1 (stereo unspecified)	TrxR1 inh 6.3µM
Cn1c(N)c(C(=O)COC(=O)c2cc(-c3ccco3)nc3ccccc23)c(=O)n(C)c1=O	TrxR1 inh 13µM (no result: GALK inh)
COc1ccc(-c2nc(CCl)cs2)cc1	none
CCN(CC)c1ccc(/C=C/c2c(C)cnc3ccccc23)cc1	none (no result: GALK inh, NPSR antag)
c1ccc2c(c1)ccn2-n1ccc2ccccc21	none (no result: GALK inh, NPSR antag)
COC(=O)CCSc1cc(NCCCOC(C)=O)c([N+](=O)[O-])c2nonc12	TrxR1 inh 3.2µM (no result: GALK inh, NPSR antag)
COc1ccc(-n2c(=O)c3c4c(sc3n(C)c2=O)CN(C(C)=O)CC4)cc1	none (no result: GALK inh, NPSR antag)
O=C(Cc1ccccc1Cl)NO	none (no result: GALK inh, NPSR antag)
O=C(CSc1nnc(C2CCCCC2)n1Cc1ccccc1)NCc1ccco1	TrxR1 inh 45µM
O=C(/C=C/c1ccco1)NC(=S)Nc1nc(-c2ccc3ccccc3c2)cs1	NPSR antag 1.3µM (no result: GALK inh)
CN(C)S(=O)(=O)c1ccc(C(=O)Nc2cccnc2)cc1	none
O=c1[nH]c2c(s1)C(c1cccnc1)C1C3CCC(C3)C1S2 (stereo unspecified)	none
CN(CCOC(=O)/C=C/c1ccco1)Cc1ccccc1	TrxR1 inh 45µM
COc1ccccc1N1CCN(C(=O)/C=C/c2ccco2)CC1	TrxR1 inh 39.8µM
COc1ccc(OC)c(-c2cc(C(=O)NC(C)c3ccccc3)no2)c1 (stereo unspecified)	none (no result: GALK inh, NPSR antag)
C/C(=N\NC(=S)NCc1ccccc1)c1ccco1	TrxR1 inh 79µM
CC(=O)OCCCNc1cc(Sc2ccc(Cl)cc2)c2nonc2c1[N+](=O)[O-]	TrxR1 inh 3.2µM, NPSR antag inconclusive
Cc1cc(C)c2c(=O)cc(C(=O)Nc3c(C)n(C)n(-c4ccccc4)c3=O)oc2c1	none (no result: GALK inh, NPSR antag)
Nc1nnc(CC(=O)N/N=C/c2cc([N+](=O)[O-])cc(Br)c2O)s1	TrxR1 inh 35µM
COc1ccc(/C=N/n2c(C3CCCCC3)n[nH]c2=S)c(OC)c1	none (no result: NPSR antag)
CCC(C)[C@@H](NC(=O)OC(C)(C)C)c1nnc(S(=O)(=O)Cc2cccc(C)c2)o1 (stereo partly specified)	TrxR1 inh 1.8µM, NPSR antag inconclusive
COc1ccc(OC)c(/C=N/NC(=O)c2cc(-c3ccc(C)o3)nc3ccccc23)c1	TrxR1 inh 79.4µM
COC(=O)C1=C(C)N(Cc2ccccc2)C(=O)/C1=C\c1ccco1	TrxR1 inh 50µM, NPSR antag inconclusive
C[N+]1=C(/C=C/Nc2ccccc2Cl)C(C)(C)c2ccccc21	none
Cc1cccc(N(C(=O)CNC(=O)c2ccco2)C(C(=O)NC2CCCCC2)c2cccnc2)c1 (stereo unspecified)	none (no result: NPSR antag)
CC(C)CCSc1cc(NCCO)c([N+](=O)[O-])c2nonc12	TrxR1 inh 3.5µM
CCOC(=O)/C=C/C(=O)N1CCc2ccccc21	TrxR1 inh inconclusive
COc1ccc(CC(=O)NO)cc1OC	none (no result: GALK inh, NPSR antag)
O=C(NCc1cccnc1)c1ccc(-c2ccc(Cl)cc2)o1	none
CCOC(=O)C(C(=O)OCC)C(C(=O)OCC)N1CCOCC1 (stereo unspecified)	TrxR1 inh 1.26µM, NPSR antag inconclusive
CCC(C)C(NC(=O)OC(C)(C)C)C(=O)NC1COC2CC(n3cc(F)c(=O)[nH]c3=O)OC12 (stereo unspecified)	none (no result: GALK inh, NPSR antag)
NC(=O)c1cc[n+](CC2=C(C(=O)O)N3C(=O)[C@@H](NC(=O)[C@@H](c4ccccc4)S(=O)(=O)[O-])[C@H]3SC2)cc1	TrxR1 inh 45µM (no result: GALK inh)
Cn1c(N)c(C(=O)COC(=O)c2cc(-c3ccco3)nc3ccccc23)c(=O)n(Cc2ccccc2)c1=O	none (no result: GALK inh, TrxR1 inh, TrxR1 substrate)
O=C(/C=C/c1cccnc1)/C=C/c1cccnc1	TrxR1 inh 18µM
CCn1c(=O)n(CC)c2cc(N3CCCCC3)c(NC(=O)Nc3ccccc3C(F)(F)F)cc21	none (no result: GALK inh, NPSR antag)
Nc1cc2nsnc2cc1Br	NPSR antag 2.51µM, TrxR1 substrate inconclusive (no result: GALK inh)
COc1ccc(NC(=O)Cn2c(SCc3ccc(F)cc3)nc3cccnc32)c(OC)c1	none (no result: GALK inh, NPSR antag)
CCCc1cc(=O)[nH]c(SCc2nc(-c3ccc(C)cc3)no2)n1	none (no result: GALK inh, NPSR antag)
O=c1[nH]c2ccc(NCc3ccc(-c4cccc(Cl)c4)o3)cc2[nH]1	none (no result: GALK inh, NPSR antag)
CC1(C)CC(=O)C(CS(=O)(=O)c2ccccc2)=C(Cl)C1	TrxR1 inh 28µM (no result: NPSR antag)
CC(C(Sc1ccccc1N)c1ccccc1)[N+](=O)[O-] (stereo unspecified)	TrxR1 inh 6.3µM, NPSR antag inconclusive
Cc1ccc(NC(=O)c2cc(-c3ccc(C)o3)nc3ccccc23)cc1	TrxR1 inh 11.2µM
Oc1cccc2ccc[n+](CC(O)CBr)c12 (stereo unspecified)	none (no result: GALK inh, NPSR antag)
CCOc1ccc(CC(=O)NCC(c2cccs2)S(=O)(=O)c2ccc(F)c(C)c2)cc1 (stereo unspecified)	none (no result: GALK inh, NPSR antag)
O=C(CCN1CCC2CCC(C2)C1)c1ccc(F)cc1 (stereo unspecified)	TrxR1 inh 1.58µM (no result: GALK inh, NPSR antag)
Cc1ccc(/C=C/C(=O)N2CCN(c3ccc(F)cc3)CC2)o1	none
CCCOc1ccc(CNC(=O)CCCN2C(=O)CSc3c2c(C)nn3-c2ccccc2)cc1	none (no result: GALK inh, NPSR antag)
CCCNC(=O)C1=CC(c2ccc3c(c2)OCO3)=NS(=O)(=O)N1C	none (no result: GALK inh, NPSR antag)
CCOc1cc(/C=C\[N+](=O)[O-])ccc1OCC(=O)Nc1ccccc1C	TrxR1 inh inconclusive, NPSR antag 4µM
CCOc1ccccc1N/C(=C(/C(Cl)=C(Cl)Cl)[N+](=O)[O-])n1cncn1	TrxR1 inh 22.4µM
Cc1nnc(Sc2nc3ccccc3o2)c2ccccc12	TrxR1 inh 8.9µM
O=C(/C=C/c1ccco1)N1CCc2ccccc21	TrxR1 inh 56.2µM
O=Cc1ccc(I)cc1	none (no result: GALK inh, NPSR antag)
O=C(COc1ccccc1)NNc1c2ccccc2nc2ccccc12	NPSR antag 10µM
CCCCn1nnc(NC(=S)NC(=O)c2ccc(OCC)c([N+](=O)[O-])c2)n1	TrxR1 inh 79µM (no result: NPSR antag)
CC(=O)OCCNc1cc(SC(C)C)c2nonc2c1[N+](=O)[O-]	none
COc1ccc(C2=NN(C(C#N)c3ccc(OC)c(OC)c3)C(c3ccccc3)C2)cc1 (stereo unspecified)	TrxR1 inh inconclusive
O=C(/C=C\c1ccco1)Nc1nc(-c2ccccc2)cs1	none
Cc1ccc(C)c(S(=O)(=O)N2CCN(C(=O)/C=C/c3ccco3)CC2)c1	TrxR1 inh 7.94µM (no result: GALK inh, NPSR antag)
CCC(=O)OCCNc1cc(SCCC(=O)OC)c2nonc2c1[N+](=O)[O-]	TrxR1 inh 8.9µM
O=C(/C=C/c1ccco1)Nc1ccccc1C(=O)O	TrxR1 inh 14µM
O=C(Nc1ccc(-c2csc(Nc3cccc(C(F)(F)F)c3)n2)cc1)c1cc([N+](=O)[O-])cc(C(F)(F)F)c1	NPSR antag 10µM
COC(CN(C(=O)CCl)C(C(=O)NC1CCCCC1)c1ccccc1C)OC (stereo unspecified)	TrxR1 inh 40µM
CCOC(=O)N1CCN(c2cc(NCCO)c([N+](=O)[O-])c3nonc23)CC1	none
O=C(O)/C=C/S(=O)(=O)c1ccc2ccccc2c1	TrxR1 inh 11µM
O=C1C(Cl)=C(NC(=O)c2ccccc2)C(=O)C(Cl)=C1NC(=O)c1ccccc1	TrxR1 inh 0.32µM (no result: NPSR antag)
